# Data from PMC4336329 (PLoS ONE, 2015).
# Screen size: about 310,000 compounds; about 14,000 (4.5%) showed an effect of 50% or more. Effects have a minus sign here. The full list was thinned out, with strong results kept by preference.
# Molecular target: human ether-à-go-go-related gene (hERG) potassium channel (human, UniProt Q12809)
# Assay: primary screen, population patch clamp on CHO cells stably expressing hERG; higher = less effect of the substance
# 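Further: peak tail current of the secondary pulse compared with the same well before compound.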
# Chain of human ether-à-go-go-related gene (hERG) potassium channel (Q12809 whole entry, looked up): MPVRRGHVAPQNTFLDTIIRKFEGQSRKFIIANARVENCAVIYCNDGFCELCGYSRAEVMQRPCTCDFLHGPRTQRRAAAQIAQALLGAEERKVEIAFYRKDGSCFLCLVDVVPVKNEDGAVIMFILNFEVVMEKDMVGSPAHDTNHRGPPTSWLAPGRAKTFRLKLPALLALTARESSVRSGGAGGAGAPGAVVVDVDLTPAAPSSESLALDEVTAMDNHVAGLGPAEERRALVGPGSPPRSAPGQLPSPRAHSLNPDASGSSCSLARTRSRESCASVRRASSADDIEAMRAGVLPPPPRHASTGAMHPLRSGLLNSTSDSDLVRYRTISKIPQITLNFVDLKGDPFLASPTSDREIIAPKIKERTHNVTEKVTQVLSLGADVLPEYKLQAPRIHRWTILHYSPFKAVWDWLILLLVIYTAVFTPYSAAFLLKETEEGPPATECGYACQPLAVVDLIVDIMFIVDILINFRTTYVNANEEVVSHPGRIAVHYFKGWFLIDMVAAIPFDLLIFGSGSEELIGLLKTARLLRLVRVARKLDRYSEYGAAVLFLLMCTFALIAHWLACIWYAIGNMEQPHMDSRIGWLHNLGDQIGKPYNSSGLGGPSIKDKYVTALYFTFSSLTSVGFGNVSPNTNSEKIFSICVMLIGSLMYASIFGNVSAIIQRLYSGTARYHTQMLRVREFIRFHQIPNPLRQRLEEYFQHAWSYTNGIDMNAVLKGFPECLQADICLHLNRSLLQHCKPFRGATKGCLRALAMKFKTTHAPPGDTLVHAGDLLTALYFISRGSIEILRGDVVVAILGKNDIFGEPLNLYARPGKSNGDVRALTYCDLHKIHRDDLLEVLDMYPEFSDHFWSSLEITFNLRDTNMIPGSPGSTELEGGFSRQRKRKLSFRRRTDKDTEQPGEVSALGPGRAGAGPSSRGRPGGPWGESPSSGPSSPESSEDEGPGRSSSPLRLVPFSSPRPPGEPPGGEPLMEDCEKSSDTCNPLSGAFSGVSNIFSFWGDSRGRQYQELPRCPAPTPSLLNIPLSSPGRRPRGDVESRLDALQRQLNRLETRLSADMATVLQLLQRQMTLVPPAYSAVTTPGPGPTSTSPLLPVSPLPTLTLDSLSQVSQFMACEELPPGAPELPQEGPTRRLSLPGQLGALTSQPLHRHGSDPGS
row,SMILES,"hERG current change (%, negative = inhibition) at 10uM [%]"
1,O=C(Cc1cccs1)Nc1nnc(COc2ccccc2)s1,3.05
2,Fc1ccc(-n2cc(-c3ccccc3)[n+]3c2SCC3)cc1.[Br-],-22.7
3,Cc1ccc2nc(CSc3nnc(Nc4ccccc4C)s3)cc(=O)n2c1,-43
4,Cc1ccc(C(=O)N/C(=C/c2ccccc2)C(=O)NC(Cc2ccccc2)C(=O)O)cc1 (stereo not drawn),8.07
5,O=C(COc1ccccc1)N1CCN(c2ccc([N+](=O)[O-])c(N3CCCCC3)c2)CC1,-13.6
6,CCCNC(=O)c1cccc(COCC(F)(F)F)c1,-2.57
7,COCCN(C(=S)Nc1ccc(C(C)C)cc1)C(C)c1cccs1 (stereo not drawn),8.26
8,Cc1sc2nc(CN3CCCC3)nc(N3CCN(S(=O)(=O)c4cccc(F)c4)CC3)c2c1C,-70.1
9,CCN(CC(=O)Nc1ccccc1Br)Cc1nc2ccccc2c(=O)[nH]1,-22.3
10,COCCN(Cc1cn(C)nc1-c1ccccc1F)C(C)C,15.5
11,CCOC(=O)C1CCN(S(=O)(=O)c2cccc(-c3cn4cc(Cl)ccc4n3)c2)CC1,-58
12,CSCCC(NC(=O)c1ccc(Cl)cc1Cl)C(=O)OC1CCCCC1=O (stereo not drawn),-26.7
13,O=C(CN1CCOCC1)Nc1ccc2c(c1)OCCO2.O=C(O)C(=O)O,15
14,COCCNC(=O)c1cccc(OC2CCN(Cc3cccc(C(C)=O)c3)CC2)c1,6.74
15,COC(=O)c1nc2ccccn2c1F,13.2
16,COCCCN(C(=O)c1ccccc1)c1nc(-c2ccc(OC)cc2)cs1,18.3
17,CCn1c(SCC(=O)Nc2nc3c(s2)CCCC3)nnc1-c1ccccc1,-56.2
18,CC(=O)Nc1c(Nc2ccccc2)c2ccccc2oc1=O,3.92
19,CCOC(=O)N1CCN(Cc2cn[nH]c2-c2cccc3ccccc23)CC1,-4.57
20,CCOC(=O)c1c(NC(=O)CN(C)C)sc(C(=O)N(CC)CC)c1C.O=C(O)C(=O)O,-17.6
21,COc1ccc(OC)c(/C=C/C(=O)N(C)CC(=O)Nc2ccc(C)cc2)c1,-18.3

row,SMILES,"hERG current change (%, negative = inhibition) at 10uM [%]"
1,Cc1cccc(-c2nc3c(c(SCC(=O)N(C)C)n2)CCCC3)c1,-21.5
2,CCCn1c2ccc(F)cc2c2nnc(SCCN3CCOCC3)nc21,-35.8
3,CCOC(=O)c1c(C)n(C)c2ccc(O)c(CN(CC)CC)c12.Cl,-20
4,COc1cc(C(=O)N2CCC(C(=O)Nc3cccc(C(C)=O)c3)CC2)cc(OC)c1OC,-2.12
5,CC(=O)N1CCOc2ccc(S(=O)(=O)N3CCCCC3)cc21,11.6
6,O=C(NNS(=O)(=O)c1ccc(F)cc1)c1ccc(O)cc1,9.17
7,CC(NC(=O)c1ccc(S(=O)(=O)N(C)C)cc1)c1ccccc1 (stereo not drawn),0.971
8,Cc1cccc(Oc2nc(CN3CCOCC3)nc3sc4c(c23)CCCC4)c1,-29.7
9,O=[N+]([O-])c1ccccc1CN1CC=C(c2ccc(F)cc2)CC1,-12.8
10,CCCn1c2c(c(O)c(C(=O)NCCCN(CC)CC)c1=O)CCCC2.Cl,-55
11,O=C(NCCNS(=O)(=O)c1ccc(C(F)(F)F)cc1)N1CCOCC1,6.84
12,CCn1c(SCC(=O)NC(=O)NC(C)(C)C)nc2ccccc21,4.41
13,CCn1c(SCC(=O)NNC(=O)c2ccc(C)cc2)nnc1-c1ccncc1,-0.879
14,O=C(Nc1ccc(S(=O)(=O)Nc2nccs2)cc1)C1CC(=O)N(c2ccc(Cl)cc2)C1 (stereo not drawn),0.55
15,CN1C(=O)c2ccccc2C(C(=O)O)C1c1cccc(F)c1 (stereo not drawn),0.483
16,O=C(Cn1ncc2c([nH]c3ccccc32)c1=O)Nc1cccnc1,10.3
17,CC(=O)NCC(=O)N1CCCC(C(=O)c2ccc3c4c(cccc24)CC3)C1 (stereo not drawn),8.94
18,CCn1nc(CC(=O)O)c2ccccc2c1=O,22.9
19,CCc1nc(N2CCN(C(C)=O)CC2)c(C#N)c2c1COC(C)(C)C2,-0.704
20,CCOCCN1CCN(c2c(C)c(C)nc3cc(-c4cc(OC)cc(OC)c4)nn23)CC1,-73.3
21,CC(=O)OC1N=C(c2ccccc2Cl)c2cc(Br)ccc2NC1=O (stereo not drawn),-40.3

row,SMILES,"hERG current change (%, negative = inhibition) at 10uM [%]"
1,O=C(COc1ccc(Br)cc1)N1CCN(c2ccc([N+](=O)[O-])c(N3CCCCC3)c2)CC1,-14.1
2,CCCCc1cc(=O)oc2cc(OCC(=O)N3CCc4ccccc43)ccc12,6.81
3,N#Cc1c(-c2ccccc2)nc(-c2ccncc2)[nH]c1=O,-71.5
4,Cc1ccc(S(=O)(=O)N(C)CCCC(=O)NCc2ccc3c(c2)OCO3)cc1,-23.5
5,CCCCCCn1c(CN2CCN(Cc3ccccc3)CC2)nc2c1c(=O)n(C)c(=O)n2C,-71.8
6,NC(=O)CCN(C1CCCCC1)S(=O)(=O)c1cccc2nsnc12,10.5
7,COc1ccc(CC2(CO)CCN(Cc3cc4ccccc4o3)CC2)cc1,-52.2
8,CC1CCCC(NC(=O)c2ccc(COc3ccccc3)o2)C1C (stereo not drawn),0.0111
9,O=C1c2ccccc2C(=O)c2c1cccc2N1CCN(CCO)CC1,-69.7
10,CC(=O)Nc1ccc(S(=O)(=O)NCCC(=O)Nc2cc(C)ccn2)cc1,7.68
11,O=C(NCCCN1CCCC1)c1ccc2c(Cl)c3c(nc2c1)CCCC3,-50.1
12,Cc1ccc(S(=O)(=O)c2nc(S(C)(=O)=O)sc2N2CCC3(CC2)OCCO3)cc1,-34.3
13,COc1ccccc1-c1nnc(NC(=O)C(C)Sc2nncn2C)s1 (stereo not drawn),-1.37
14,N#Cc1cc2c(N)c(C(=O)Nc3ccccc3)sc2nc1N,8.83
15,OC1CCCN(CC(O)COc2ccc(-c3ccccc3)cc2)C1 (stereo not drawn),-52.9
16,Cc1ccc(-c2nnc(Cc3ccc([N+](=O)[O-])cc3)o2)cc1,-64.9
17,CCC1=NN2C(=N)/C(=C\c3cccn3-c3ccc(C)cc3C)C(=O)N=C2S1,-5.33
18,CCCSC1=C(C#N)C(c2cccs2)CC(=O)N1 (stereo not drawn),3.24
19,Cc1cc(N)ccc1NC(=O)CN1CCCC1,21.2
20,CCCCN(C)CCC(=O)Nc1ccc(C)cc1.Cl,-14.8
21,O=C(O)CCCC(=O)OCCCCc1cccs1,-2.23

row,SMILES,"hERG current change (%, negative = inhibition) at 10uM [%]"
1,CC(=O)Nc1ccc(NC(=O)CSc2nnc(-c3cccs3)n2C)cc1,-7.69
2,Fc1ccc(OCCOCCN2CCNCC2)cc1.O=C(O)C(=O)O,6.98
3,Cc1nc(N2CCN(Cc3ccccc3)CC2)c(C#N)c2c1COC(C)(C)C2,-5.21
4,Cc1cc(=O)[nH]c(N2CCN(Cc3ccccc3)CC2)n1,-2.95
5,Cc1ccc(N(CC(=O)NCCSc2nc3ccccc3s2)S(=O)(=O)c2ccccc2)c(C)c1,-42.1
6,COC(=O)c1ccccc1C(=O)N(Cc1cccnc1)CC1CCCN(C2CCCCC2)C1 (stereo not drawn),-40
7,CCN(CC)CCCNC(=O)c1nn(-c2cccc(OC)c2)c(=O)c2ccccc12,-70.6
8,COc1ccc(OC(C)C(=O)N2CCC(C)CC2)cc1 (stereo not drawn),-5.47
9,O=C(O)c1ccccc1SSc1ccccc1C(=O)O,25.5
10,CC(C(=O)OCC(=O)c1ccc([N+](=O)[O-])cc1)N1C(=O)C2C3CCC(C3)C2C1=O (stereo not drawn),-54
11,Cl.O=C1[C@H]2CCCC[C@H]2C(=O)N1CCCCN1CCN(c2nsc3ccccc23)CC1,-74.3
12,COc1ccc(NS(=O)(=O)c2ccc(O)c(C(=O)OCC(=O)N3CCCCC3)c2)cc1,-7.02
13,Cc1cc(C)cc(NC(=O)CSc2ccc(-c3ccccn3)nn2)c1,8.61
14,Cc1ccc(S(=O)(=O)N2CCN(C(=O)CN3C(=O)NC4(CCCCC4)C3=O)CC2)c(C)c1,1.52
15,CC(C)(C)c1ccccc1NC(=S)NC1CCCC1,1.41
16,O=C(c1ccncc1)c1ccc(N2CCN(C3CC(=O)N(Cc4ccccc4)C3=O)CC2)cc1 (stereo not drawn),-76.2
17,COc1ccc(NC2CCCN(C(=O)c3ccc(C(C)=O)s3)C2)cc1 (stereo not drawn),16.1
18,Br.Cc1ccccc1OCC(=O)NN1Cc2ccccc2C1=N,-0.416
